# Measurements published in PubChem BioAssay.
# Activity calls are given as the source filed them. Cut-off read from the data, not from the text of the source, unless noted: active = inhibition above about 80%; inactive = the rest.
# Assays:
# [1] = growth inhibition, single agent or in combination, cell-based, chromothripsis tumors, cisplatin or BGB combos (AID 1671449); conditions: LFS_MB_P medulloblastoma cells;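 note: cells exposed for 96 hours; 0% = vehicle DMSO and 100% = killing by high DMSO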
# [2] = growth inhibition, single agent and combos, cell-based, chromothripsis tumors, cisplatin or BGB combos (AID 1671450); conditions: HDN33 neuroblastoma cells, stronger effect = higher value;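 note: cells exposed to compound for four days; 0% = vehicle DMSO and 100% = cell killing by high DMSO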
# [3] = growth inhibition, single agents and combos, ICB984, cell-based, cisplatin or BGB combos, synergistic combos for chromothripsis tumors (AID 1671451; call rule not given here;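 note: cells exposed for 96 hours before readout; 0% = vehicle DMSO and 100% = killing by high DMSO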); conditions: ICB984 medulloblastoma cells, drug combinations, stronger effect = higher value
# [4] = growth inhibition, single agents and combos, LFS_MB_1R, cell-based, cisplatin or BGB combos, synergistic combos for chromothripsis tumors (AID 1671452); conditions: LFS_MB_1R medulloblastoma cells, stronger effect = higher value;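 note: cells exposed for 96 hours before readout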
# [5] = growth inhibition, single agents and combos, HTB85, cell-based, BGB or cisplatin IC20 combos, synergistic combos for chromothripsis tumors (AID 1671453); conditions: HTB85 osteosarcoma cells, drug combinations, stronger effect = higher value;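 note: cells exposed for 96 hours before readout; 0% = vehicle DMSO and 100% = high DMSO killing control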
# [6] = growth inhibition, single agents and combos, CRL2098, cell-based, BGB or cisplatin IC20 combos, synergistic combos for chromothripsis tumors (AID 1671454); conditions: CRL2098 osteosarcoma cells, drug combinations, stronger effect = higher value;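 note: cells exposed for 96 h before readout; 0% = vehicle DMSO and 100% = killing by high DMSO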
# [7] = growth inhibition, single agents and combos, HD-MB03, cell-based, BGB or cisplatin IC20 combos, synergistic combos for chromothripsis tumors (AID 1671455; in the data active = inhibition above about 83%;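 note: 0% = vehicle DMSO and 100% = high DMSO as cytotoxic control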); conditions: HD-MB03 medulloblastoma cells, stronger effect = higher value
# [8] = growth inhibition, single agents and combos, UWB1.289, cell-based, BGB or cisplatin combos, synergistic combos for chromothripsis tumors (AID 1671456); conditions: UWB1.289 ovarian carcinoma cells, stronger effect = higher value;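 note: cells exposed to compound for four days; 0% = vehicle DMSO and 100% = killing by high DMSO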
# [9] = growth inhibition, single agents and combos, LFS_MB_2R, cell-based, cisplatin combos, synergistic combos for chromothripsis tumors (AID 1671457); conditions: LFS_MB_2R medulloblastoma cells, stronger effect = higher value;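 note: cells exposed to compound for four days before readout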
# [10] = growth inhibition, MDA-MB-436, cell-based, BGB or cisplatin combos, synergistic combos for chromothripsis tumors (AID 1671458; call rule not given here;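 note: cells exposed for 96 hours; 0% = vehicle DMSO and 100% = killing by high DMSO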); conditions: MDA-MB-436 breast carcinoma growth inhibition, drug combinations, stronger effect = higher value
# [11] = UWB1.289_BRCA1 ovarian cancer growth, cell-based, BGB or cisplatin combinations (AID 1671459); conditions: UWB1.289 BRCA1 ovarian carcinoma, drug combinations, stronger effect = higher value
# [12] = drug combination toxicity in non-malignant astrocytes – cell-based, BGB or cisplatin IC20 combos, cytotoxicity control for chromothriptic childhood tumor combination screen (AID 1671460); conditions: Human astrocytes, viability inhibition, drug combinations, at 0.5 µM, stronger effect = higher value;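 note: cells exposed to compounds for 96 hours before viability readout; 0% = vehicle and 100% = killing control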
# [13] = BT084 cell growth, single and combined drugs, ICGC_MB145, cisplatin and BGB IC40 combos (AID 1671461); conditions: BT084 medulloblastoma cells, drug combinations, stronger effect = higher value;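 note: cells exposed to drugs for 96 hours; 0% = vehicle DMSO and 100% = high DMSO full killing control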
# [14] = RCMB18 cell growth, single agent and combined, cisplatin and BGB IC40 combos (AID 1671462); conditions: RCMB18 medulloblastoma cells, stronger effect = higher value;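 note: cells exposed to compound for four days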
# [15] = CRL1545 cell growth, single agent and combined, cisplatin and BGB IC20 combos (AID 1671464); conditions: CRL1545 osteosarcoma cells, stronger effect = higher value;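 note: cells exposed to compound for 96 hours before readout; 0% = vehicle DMSO and 100% = high DMSO killing control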
# [16] = at 0.5 µM, stronger effect = higher value
# [17] = measured here: combination with BGB IC20, at 0.005 µM
# [18] = measured here: combination with BGB IC40, at 0.005 µM
# [19] = measured here: combination with BGB IC40, at 0.05 µM
# [20] = measured here: combination with cisplatin, at 0.5 µM, stronger effect = higher value
# [21] = measured here: combination with cisplatin, at 5 µM, stronger effect = higher value
# [22] = measured here: with BGB IC20 combination, at 0.5 µM
# [23] = measured here: with cisplatin IC20 combination, at 0.5 µM
# [24] = measured here: 5 uM single agent, at 5 µM
# [25] = measured here: combination with cisplatin, at 0.5 µM
# [26] = measured here: combination with cisplatin, at 5 µM
# [27] = measured here: with BGB IC20, at 0.5 µM
# [28] = measured here: with BGB IC20, at 5 µM
# [29] = measured here: with cisplatin IC20, at 0.5 µM
# [30] = measured here: with cisplatin IC20, at 5 µM
# [31] = measured here: combination with BGB at IC20, at 0.5 µM
# [32] = measured here: combination with cisplatin at IC20, at 0.5 µM
# [33] = measured here: combo with BGB at IC20, at 0.5 µM
# [34] = measured here: combo with cisplatin at IC20, at 0.5 µM
# [35] = measured here: inhibition with BGB combination, at 0.05 µM
# [36] = measured here: inhibition with cisplatin combination, at 0.05 µM
# [37] = measured here: BGB combination, at 0.5 µM
# [38] = measured here: BGB combination, at 5 µM
# [39] = measured here: cisplatin combination, at 0.5 µM
# [40] = measured here: cisplatin combination, at 5 µM
# [41] = BGB combination, concentration series, at 5 µM
# [42] = cisplatin combination, concentration series, at 5 µM
# [43] = measured here: combo with BGB IC20
# [44] = measured here: combo with cisplatin IC20
# [45] = cisplatin combination, at 0.5 µM
# [46] = measured here: BGB IC40 combination 0.05 uM, at 0.05 µM
# [47] = measured here: BGB IC40 combination, at 0.05 µM
smiles,measurement,setting,value
C=C(NC(=O)C(=C)NC(=O)c1csc(C2=NC3c4csc(n4)C4NC(=O)c5csc(n5)C(C(C)(O)C(C)O)NC(=O)C5CSC(=N5)/C(=C/C)NC(=O)C(C(C)O)NC(=O)c5csc(n5)C3(CC2)NC(=O)C(C)NC(=O)C(=C)NC(=O)C(C)NC(=O)C(C(C)CC)NC2C=Cc3c(C(C)O)cc(nc3C2O)C(=O)OC4C)n1)C(N)=O (stereo unspecified),inhibition,[1]; [16],-22.9% (inactive)
same,inhibition,[1]; [17],-22.9%
same,inhibition,[1]; [18],-22.6%
same,inhibition,[1]; [19],-22%
same,inhibition,[1]; [20],-25.6%
same,inhibition,[1]; [21],114%
same,inhibition,"[2]; BGB combo, at 5 µM",99.7%
same,inhibition,[2]; at 0.5 µM,-22.8% (inactive)
same,inhibition,"[2]; cisplatin combo, at 5 µM",99.7%
same,inhibition,[2]; [22],-25.3%
same,inhibition,[2]; [23],-12.8%
same,inhibition,"[2]; single agent, at 5 µM",99.8%
same,inhibition,"[3]; BGB IC20 combo, at 0.005 µM",7.79%
same,inhibition,"[3]; BGB IC40 combo, at 0.005 µM",-7.37%
same,inhibition,"[3]; BGB IC40 combo, at 0.05 µM",95.2%
same,inhibition,[3]; at 0.5 µM,-28.5% (inactive)
same,inhibition,"[3]; cisplatin combo, at 0.05 µM",95%
same,inhibition,"[3]; cisplatin combo, at 0.5 µM",-29.7%
same,inhibition,"[3]; cisplatin combo, at 5 µM",-54.9%
same,inhibition,[3]; [24],-28.7%
same,inhibition,[4]; at 0.5 µM,-38.7% (inactive)
same,inhibition,[4]; [19],-31%
same,inhibition,[4]; [25],-9.9%
same,inhibition,[4]; [26],100%
same,inhibition,[5]; at 0.5 µM,11.5% (inactive)
same,inhibition,[5]; [27],1.15%
same,inhibition,[5]; [28],70.9%
same,inhibition,[5]; [29],-4.79%
same,inhibition,[5]; [30],86.9%
same,inhibition,"[5]; single agent, at 5 µM",98.8%
same,inhibition,[6]; at 0.5 µM,-6.59% (inactive)
same,inhibition,[6]; [31],7.69%
same,inhibition,[6]; [32],-29.4%
same,inhibition,[7]; at 0.5 µM,2.14% (inactive)
same,inhibition,[7]; [33],13.1%
same,inhibition,[7]; [34],-39.1%
same,inhibition,[8]; at 0.5 µM,-0.91% (inactive)
same,inhibition,[8]; [35],-20.4%
same,inhibition,[8]; [36],-15.4%
same,inhibition,[9]; at 0.5 µM,-37% (inactive)
same,inhibition,[9]; [25],-29.7%
same,inhibition,[9]; [26],104%
same,inhibition,[10]; at 0.5 µM,16.8% (inactive)
same,inhibition,[10]; [37],16.2%
same,inhibition,[10]; [38],90.8%
same,inhibition,[10]; [39],25.6%
same,inhibition,[10]; [40],94.8%
same,inhibition,[11]; [41],97.5%
same,inhibition,[11]; at 0.5 µM,2.16% (inactive)
same,inhibition,[11]; [42],94.4%
same,inhibition,[12],-36.8% (inactive)
same,inhibition,[12]; [43],-24.8%
same,inhibition,[12]; [44],-63.7%
same,inhibition,[13]; at 0.5 µM,13.8% (inactive)
same,inhibition,[13]; [45],15.3%
same,inhibition,"[13]; cisplatin combination, at 5 µM",91.8%
same,inhibition,[13]; [46],-3.57%
same,inhibition,"[13]; single agent, at 5 µM",104%
same,inhibition,[14]; at 0.5 µM,-9.28% (inactive)
same,inhibition,"[14]; cisplatin combo, at 5 µM",96.8%
same,inhibition,[14]; [47],-17.4%
same,inhibition,[14]; [25],-6.48%
same,inhibition,"[14]; single agent, at 5 µM",90.8%
same,inhibition,[15]; at 0.5 µM,53.8% (inactive)
same,inhibition,[15]; [22],53.1%
same,inhibition,[15]; [23],53.1%
same,inhibition,"[15]; single agent, at 0.05 µM",-28.1%
same,inhibition,"[15]; single agent, at 5 µM",100%
CO[C@H]1/C=C/O[C@@]2(C)Oc3c(C)c(O)c4c(O)c(c5c(c4c3C2=O)=NC2(CCN(CC(C)C)CC2)N=5)NC(=O)/C(C)=C\C=C\[C@H](C)[C@H](O)[C@@H](C)[C@@H](O)[C@@H](C)[C@H](OC(C)=O)[C@@H]1C,inhibition,[1]; [16],6.6% (inactive)
same,inhibition,[1]; [17],-30.2%
same,inhibition,[1]; [18],-46.5%
same,inhibition,[1]; [19],-18.6%
same,inhibition,[1]; [20],63%
same,inhibition,[1]; [21],-0.387%
same,inhibition,"[2]; BGB combo, at 5 µM",-22.5%
same,inhibition,[2]; at 0.5 µM,1.4% (inactive)
same,inhibition,"[2]; cisplatin combo, at 5 µM",-9.76%
same,inhibition,[2]; [22],-13.2%
same,inhibition,[2]; [23],8.47%
same,inhibition,"[2]; single agent, at 5 µM",11%
same,inhibition,"[3]; BGB IC20 combo, at 0.005 µM",3.39%
same,inhibition,"[3]; BGB IC40 combo, at 0.005 µM",6.3%
same,inhibition,"[3]; BGB IC40 combo, at 0.05 µM",12%
same,inhibition,[3]; at 0.5 µM,-8.24% (inactive)
same,inhibition,"[3]; cisplatin combo, at 0.05 µM",7.56%
same,inhibition,"[3]; cisplatin combo, at 0.5 µM",-8.29%
same,inhibition,"[3]; cisplatin combo, at 5 µM",0.667%
same,inhibition,[3]; [24],-5.87%
same,inhibition,[4]; at 0.5 µM,-1.23% (inactive)
same,inhibition,[4]; [19],-1.35%
same,inhibition,[4]; [25],1.03%
same,inhibition,[4]; [26],-6.05%
same,inhibition,[5]; at 0.5 µM,5.7% (inactive)
same,inhibition,[5]; [27],19%
same,inhibition,[5]; [28],26.5%
same,inhibition,[5]; [29],-4.7%
same,inhibition,[5]; [30],9.84%
same,inhibition,"[5]; single agent, at 5 µM",14.9%
same,inhibition,[6]; at 0.5 µM,1.32% (inactive)
same,inhibition,[6]; [31],-21.2%
same,inhibition,[6]; [32],29.4%
same,inhibition,[7]; at 0.5 µM,5.15% (inactive)
same,inhibition,[7]; [33],7.14%
same,inhibition,[7]; [34],3.29%
same,inhibition,[8]; at 0.5 µM,1.18% (inactive)
same,inhibition,[8]; [35],4.24%
same,inhibition,[8]; [36],-0.452%
same,inhibition,[9]; at 0.5 µM,1.7% (inactive)
same,inhibition,[9]; [25],13.1%
same,inhibition,[9]; [26],18.7%
same,inhibition,[10]; at 0.5 µM,0.36% (inactive)
same,inhibition,[10]; [37],1.73%
same,inhibition,[10]; [38],-12.5%
same,inhibition,[10]; [39],-2.44%
same,inhibition,[10]; [40],-1.97%
same,inhibition,[11]; [41],-1.95%
same,inhibition,[11]; at 0.5 µM,1.5% (inactive)
same,inhibition,[11]; [42],4.45%
same,inhibition,[12],-10.5% (inactive)
same,inhibition,[12]; [43],-5.38%
same,inhibition,[12]; [44],-10.5%
same,inhibition,[13]; at 0.5 µM,0.406% (inactive)
same,inhibition,[13]; [45],-4.06%
same,inhibition,"[13]; cisplatin combination, at 5 µM",-22.6%
same,inhibition,[13]; [46],-14.2%
same,inhibition,"[13]; single agent, at 5 µM",14.2%
same,inhibition,[14]; at 0.5 µM,-2.39% (inactive)
same,inhibition,"[14]; cisplatin combo, at 5 µM",17.1%
same,inhibition,[14]; [47],-17.4%
same,inhibition,[14]; [25],-9.55%
same,inhibition,"[14]; single agent, at 5 µM",16.6%
same,inhibition,[15]; at 0.5 µM,7.88% (inactive)
same,inhibition,[15]; [22],-2.39%
same,inhibition,[15]; [23],11.6%
same,inhibition,"[15]; single agent, at 0.05 µM",4.52%
same,inhibition,"[15]; single agent, at 5 µM",-19.7%
